Data: PubChem BioAssay (Tox21)
Records with an inconclusive call do not appear. The source made the active and inactive calls. Unless noted, calls follow the shape of the dose curve; as a rule, active = well fitted curve in the direction sought with a large enough effect in the repeat runs; inconclusive = weak or mixed curves; inactive = no such curve, though single readings can be large; an effect the other way counts as inactive or inconclusive.

Legend:
[1] = qHTS assay to identify small molecule antagonists of the glucocorticoid receptor (GR) signaling pathway - cell viability counter screen (AID 720693); also: nearly all actives have a fitted effect of over 55% in size
[2] = qHTS assay for identifying genotoxic compounds that show differential cytotoxicity against isogenic chicken DT40 cell lines with known DNA damage response pathways - Rev3 mutant cell line (AID 743014); also: nearly all actives have a fitted effect of over 55% in size; also: potency is read from the fitted curve at half-maximal effect
[3] = qHTS assay for identifying genotoxic compounds that show differential cytotoxicity against isogenic chicken DT40 cell lines with known DNA damage response pathways - Rad54/Ku70 mutant cell line (AID 743015); also: nearly all actives have a fitted effect of over 60% in size; also: potency is read from the fitted curve at half-maximal effect
[4] = qHTS assay to identify small molecule antagonists of the androgen receptor (AR) signaling pathway - cell viability counter screen (AID 743033; also: nearly all actives have a fitted effect of over 45% in size)
[5] = qHTS assay to identify small molecule antagonists of the androgen receptor (AR) signaling pathway using the MDA cell line - cell viability counter screen (AID 743041; also: nearly all actives have a fitted effect of over 45% in size; also: potency is read from the fitted curve at half-maximal effect)
How it was run: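 Viability read by CellTiter-Fluor fluorescence in the same wells as the antagonist screen, added after 15.5 h of a 16 h, 37C exposure. Human breast carcinoma MDA-kb2 AR-luc cells, compounds co-dosed with agonist R1881.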

[6] = molecular target: Androgen receptor (Homo sapiens) (UniProt P10275); experiment: qHTS assay to identify small molecule antagonists of the androgen receptor (AR) signaling pathway (AID 743035; active = well fitted inhibition curve with a large enough effect in the signal ratio in the repeat runs, not every such curve was filed as active; the % refers to the signal ratio)
Sequence of Androgen receptor (Homo sapiens) (P10275 whole entry, looked up): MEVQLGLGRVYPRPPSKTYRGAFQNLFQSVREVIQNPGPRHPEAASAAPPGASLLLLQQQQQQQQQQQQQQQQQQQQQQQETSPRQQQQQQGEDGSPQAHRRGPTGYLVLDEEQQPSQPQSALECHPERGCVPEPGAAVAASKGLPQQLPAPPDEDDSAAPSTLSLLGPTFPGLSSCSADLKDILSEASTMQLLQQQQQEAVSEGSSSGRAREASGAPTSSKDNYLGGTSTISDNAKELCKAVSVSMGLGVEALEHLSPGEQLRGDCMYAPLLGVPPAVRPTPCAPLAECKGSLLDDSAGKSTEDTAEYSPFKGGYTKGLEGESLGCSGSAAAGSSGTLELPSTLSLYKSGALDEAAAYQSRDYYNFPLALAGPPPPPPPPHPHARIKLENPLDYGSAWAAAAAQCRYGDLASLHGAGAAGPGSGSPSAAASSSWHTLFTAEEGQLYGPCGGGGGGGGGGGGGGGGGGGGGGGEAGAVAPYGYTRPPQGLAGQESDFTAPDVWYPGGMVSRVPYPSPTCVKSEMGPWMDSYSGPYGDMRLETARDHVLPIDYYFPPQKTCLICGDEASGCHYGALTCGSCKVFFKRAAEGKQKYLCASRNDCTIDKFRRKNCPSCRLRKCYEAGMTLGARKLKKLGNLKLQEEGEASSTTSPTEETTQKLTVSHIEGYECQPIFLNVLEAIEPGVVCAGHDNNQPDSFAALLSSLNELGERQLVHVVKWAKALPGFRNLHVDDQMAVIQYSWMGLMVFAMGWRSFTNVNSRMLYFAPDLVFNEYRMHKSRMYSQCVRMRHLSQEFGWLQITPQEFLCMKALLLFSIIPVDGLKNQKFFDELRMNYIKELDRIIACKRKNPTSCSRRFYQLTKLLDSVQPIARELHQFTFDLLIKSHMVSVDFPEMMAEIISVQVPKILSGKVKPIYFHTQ
How it was run: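 Steps: seed AR-UAS-bla GripTite HEK293 cells, incubate 4 h at 37C; pin in test compound, then add agonist R1881; incubate 16 h at 37C; add LiveBLAzer B/G FRET substrate, 2 h at room temperature; read fluorescence.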

[7] = molecular target: Androgen receptor (Homo sapiens) (UniProt P10275); experiment: qHTS assay to identify small molecule agonists of the androgen receptor (AR) signaling pathway (AID 743036; active = well fitted activation curve with a large enough effect in the signal ratio in the repeat runs, with a control signal flat, not every such curve was filed as active; the % refers to the signal ratio)
How it was run: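 Beta-lactamase under UAS control, stably integrated in HEK293 GripTite cells, reports receptor activation. After 16 h compound treatment, cells received FRET substrate for 2 h at room temperature before fluorescence reading.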

[8] = molecular target: Androgen receptor (Homo sapiens) (UniProt P10275); experiment: qHTS assay to identify small molecule agonists of the androgen receptor (AR) signaling pathway using the MDA cell line (AID 743040; also: nearly all actives have a fitted effect of over 20% in size)
How it was run: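 Luciferase agonist assay: 16 h compound exposure at 37C without CO2 in MDA-kb2 AR-luc cells, whose MMTV promoter responds to both AR and GR. Luminescence measured after 30 min room-temperature incubation with ONE-Glo.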

[9] = molecular target: Androgen receptor (Homo sapiens) (UniProt P10275); experiment: qHTS assay to identify small molecule antagonists of the androgen receptor (AR) signaling pathway using the MDA cell line (AID 743042; also: nearly all actives have a fitted effect of over 55% in size)
How it was run: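 Antagonist mode: compounds plus R1881 agonist added to MDA-kb2 AR-luc cells, incubated 16 h at 37C. Luciferase reporter luminescence quantified, with multiplexed CellTiter-Fluor readout for cell viability.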

[10] = qHTS assay for identifying genotoxic compounds that show differential cytotoxicity against isogenic chicken DT40 cell lines with known DNA damage response pathways - wild type cell line (AID 743012); also: nearly all actives have a fitted effect of over 60% in size; also: potency is read from the fitted curve at half-maximal effect
How it was run: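 Cytotoxicity in repair-proficient parental chicken DT40 cells serves as the comparator for Rad54/Ku70- and Rev3-deficient lines. Cells were exposed to compounds for 40 h at 37 C/5% CO2, and ATP-based luminescence (CellTiter-Glo) measured viability.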
% is scaled to controls: 0 for no effect and ±100 for the full control effect.

O=c1c2ccccc2oc2ccccc12
active: Potency [2] 61.1 µM
inactive: Potency [1] | Potency [3] | Potency [4] | Potency [5]

Cc1nc(C)c(C)nc1C
inactive: Potency [1] | Potency [2] | Potency [4] | Potency [6] | outcome [7] | outcome [8] | Potency [5] | Potency [9]

CC(C)C/C=C(\C=O)c1ccccc1
inactive: Potency [1] | Potency [10] | Potency [4] | Potency [5]

CCCCCCCCCCCCCCCCCCCl
inactive: viability change, negative = cytotoxic [1] -4.59% [at 7.04 µM] | activity change, negative = cytotoxicity [10] 14.5% [at 8.52 µM] | activity change, negative = cytotoxicity [4] -8.37% [at 7.04 µM] | viability change, negative = cytotoxic [5] -1.19% [at 8.47 µM]

C=CC(O)CCCCC (stereo unspecified)
inactive: Potency [1] | Potency [2] | Potency [3] | Potency [4] | Potency [5]

COC(=O)Cc1cccc2ccccc12
active: Potency [2] 54.5 µM
inactive: Potency [1] | Potency [4] | outcome [7] | outcome [8] | Potency [5] | Potency [9]

O=C(O)c1ccccc1-n1cc(C(=O)O)c(=O)c2cc(Nc3c(F)cc(F)cc3Cl)c(Cl)cc21
inactive: Potency [1] | Potency [2] | Potency [3] | Potency [4] | Potency [5]

C[C@@H](O)[C@H]1C(=O)N2C(C(=O)O)=C(S[C@@H]3CN[C@H](CNS(N)(=O)=O)C3)[C@H](C)[C@H]12
inactive: Potency [1] | Potency [10] | Potency [3] | Potency [5]

O=C(O)c1cc(C(=O)O)c(C(=O)O)cc1C(=O)O
inactive: Potency [1] | Potency [2] | Potency [3] | Potency [4] | Potency [6] | outcome [7] | outcome [8] | Potency [5] | Potency [9]

Sc1nc(S)nc(S)n1
inactive: Potency [1] | Potency [2] | Potency [3] | Potency [4] | Potency [5]

CCOC(=O)CC(O)(CC(=O)OCC)C(=O)OCC
inactive: Potency [1] | Potency [10] | Potency [5]

COC(=O)c1cc(Cl)ccc1[N+](=O)[O-]
inactive: Potency [1] | Potency [10] | Potency [3] | Potency [4] | Potency [5]

C=CC(=O)NC(C)(C)C
inactive: Potency [1] | Potency [2] | Potency [3] | Potency [4] | Potency [5]

OCCOc1cccc(OCCO)c1
inactive: Potency [1] | Potency [10] | Potency [4] | Potency [5]

O=C(c1ccc(Cl)cc1)c1ccc(Cl)cc1
inactive: Potency [1] | Potency [2] | Potency [3] | Potency [4] | Potency [6] | outcome [7] | outcome [8] | Potency [5] | Potency [9]

O=C1c2ccccc2C(=O)C1c1ccc2ccccc2n1
inactive: Potency [1] | Potency [2] | Potency [4] | Potency [5]
active: Potency [3] 1.91 µM

COc1cc(C)c(Cc2cnc(N)nc2N)cc1OC
inactive: Potency [1] | Potency [4] | Potency [5]
active: Potency [10] 26.6 µM | Potency [3] 26.6 µM

CC(C)NC(=O)c1ccccc1N
inactive: Potency [1] | Potency [2] | Potency [3] | Potency [4] | Potency [5]

O=C1c2ccccc2C(=O)C1c1ccc2cc(S(=O)(=O)O)cc(S(=O)(=O)O)c2n1
active: Potency [5] 52.5 µM
inactive: Potency [1] | Potency [10] | Potency [4]

COC(=O)/C=C/C(C)=C\C=C\C(C)=C\C=C\C=C(C)\C=C\C=C(C)\C=C\C(=O)O
inactive: Potency [1] | Potency [4] | Potency [6] | outcome [7] | outcome [8] | Potency [5] | Potency [9]
active: Potency [2] 54.5 µM

CCC(CC)C(=O)O
inactive: Potency [1] | Potency [2] | Potency [3] | Potency [4] | Potency [5]

O=C(Cl)c1ccc(F)c(Cl)c1
inactive: Potency [1] | Potency [2] | Potency [3] | Potency [4] | Potency [5]

Cc1c(N=C=O)cccc1N=C=O
inactive: Potency [1] | Potency [2] | Potency [3] | Potency [6] | outcome [7] | outcome [8] | Potency [5] | Potency [9]

CCc1c(C)[nH]c2c1C(=O)C(CN1CCOCC1)CC2 (stereo unspecified)
inactive: Potency [1] | Potency [2] | Potency [3] | Potency [4] | Potency [5]

CC/C=C\CCO
inactive: Potency [1] | Potency [2] | Potency [3] | Potency [4] | Potency [5]

c1ccc(-c2ccc(-c3ccccc3)cc2)cc1
inactive: Potency [1] | Potency [2] | Potency [3] | Potency [5]

c1ccc(CN(Cc2ccccc2)Cc2ccccc2)cc1
inactive: Potency [1] | Potency [10] | Potency [3] | Potency [4] | Potency [5]
